About 2,000 (36%) of roughly 5,500 compounds were called active. Roughly 18% stayed inconclusive and do not appear here. Cut-off read from the data, not from the text of the source: active = normalized growth mostly below about 0.91 (no sharp cut-off); inconclusive = no clear call, values can overlap the other calls; inactive = mostly above about 0.92. The list shows a part of the results.
Assay: chemical genetic growth profiling, strain panel (AID 1159580);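 note: tested at 20 µM; growth read once vehicle control cultures reached saturation at 30 °C; 1 = growth at the plate median or of vehicle wells; lower values mean less growth of the strain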
Settings: growth OD
[1] = S. cerevisiae deletion strains, locus YDL101C, strain DUN1, stronger effect = lower value
[2] = S. cerevisiae deletion strains, locus YHR030C, strain SLT2, stronger effect = lower value

Measured: normalized growth

CCOC(=O)NC(=S)NC12CC3CC(CC(C3)C1)C2
inactive: S. cerevisiae deletion strains, locus YAR019C, strain CDC15, stronger effect = lower value 0.978 | S. cerevisiae deletion strains, locus YBL105C, strain PKC1, stronger effect = lower value 0.983 | S. cerevisiae deletion strains, locus YBR135W, strain CKS1, stronger effect = lower value 0.977 | S. cerevisiae deletion strains, locus YBR136W, strain MEC1, stronger effect = lower value 0.962 | S. cerevisiae deletion strains, locus YBR160W, strain CDC28, stronger effect = lower value 0.984 | S. cerevisiae deletion strains, locus YDL017W, strain CDC7, stronger effect = lower value 0.982 | S. cerevisiae deletion strains, locus YDL028C, strain MPS1, stronger effect = lower value 0.978 | [1] 0.979 | S. cerevisiae deletion strains, locus YDL108W, strain KIN28, stronger effect = lower value 0.957 | S. cerevisiae deletion strains, locus YDL132W, strain cdc53, stronger effect = lower value 0.971 | S. cerevisiae deletion strains, locus YDL214C, strain PRR2, stronger effect = lower value 0.875 | S. cerevisiae deletion strains, locus YDR052C, strain DBF4, stronger effect = lower value 0.993 | S. cerevisiae deletion strains, locus YDR054C, strain cdc34, stronger effect = lower value 0.967 | S. cerevisiae deletion strains, locus YDR226W, strain ADK1, stronger effect = lower value 0.975 | S. cerevisiae deletion strains, locus YDR477W, strain SNF1, stronger effect = lower value 0.894 | S. cerevisiae deletion strains, locus YER123W, strain YCK3, stronger effect = lower value 0.827 | S. cerevisiae deletion strains, locus YER133W, strain GLC7, stronger effect = lower value 0.86 | S. cerevisiae deletion strains, locus YFL009W, strain cdc4, stronger effect = lower value 0.972 | S. cerevisiae deletion strains, locus YFL029C, strain CAK1, stronger effect = lower value 0.974 | S. cerevisiae deletion strains, locus YFR003C, strain YPI1, stronger effect = lower value 0.981 | S. cerevisiae deletion strains, locus YFR019W, strain FAB1, stronger effect = lower value 0.955 | S. cerevisiae deletion strains, locus YFR028C, strain CDC14, stronger effect = lower value 0.97 | S. cerevisiae deletion strains, locus YGR040W, strain KSS1, stronger effect = lower value 0.872 | S. cerevisiae deletion strains, locus YGR052W, strain FMP48, stronger effect = lower value 0.947 | S. cerevisiae deletion strains, locus YGR092W, strain DBF2, stronger effect = lower value 0.787 | [2] 0.897 | S. cerevisiae deletion strains, locus YHR079C, strain IRE1, stronger effect = lower value 0.915 | S. cerevisiae deletion strains, locus YHR082C, strain KSP1, stronger effect = lower value 0.946 | S. cerevisiae deletion strains, locus YHR205W, strain SCH9, stronger effect = lower value 0.965 | S. cerevisiae deletion strains, locus YIL147C, strain SLN1, stronger effect = lower value 0.981 | S. cerevisiae deletion strains, locus YJL095W, strain BCK1, stronger effect = lower value 0.964 | S. cerevisiae deletion strains, locus YJL128C, strain PBS2, stronger effect = lower value 0.953 | S. cerevisiae deletion strains, locus YJL157C, strain FAR1, stronger effect = lower value 0.865 | S. cerevisiae deletion strains, locus YJR016C, strain ILV3, stronger effect = lower value 0.985 | S. cerevisiae deletion strains, locus YJR066W, strain TOR1 (second series), stronger effect = lower value 0.789 | S. cerevisiae deletion strains, locus YJR066W, strain TOR1, stronger effect = lower value 0.903 | S. cerevisiae deletion strains, locus YKL048C, strain ELM1, stronger effect = lower value 0.968 | S. cerevisiae deletion strains, locus YKL067W, strain YNK1, stronger effect = lower value 0.896 | S. cerevisiae deletion strains, locus YKL101W, strain HSL1, stronger effect = lower value 0.923 | S. cerevisiae deletion strains, locus YKL193C, strain SDS22, stronger effect = lower value 0.982 | S. cerevisiae deletion strains, locus YKL203C, strain TOR2, stronger effect = lower value 0.958 | S. cerevisiae deletion strains, locus YLR113W, strain HOG1, stronger effect = lower value 0.926 | S. cerevisiae deletion strains, locus YLR133W, strain CKI1, stronger effect = lower value 0.934 | S. cerevisiae deletion strains, locus YLR403W, strain SFP1, stronger effect = lower value 0.851 | S. cerevisiae deletion strains, locus YML070W, strain DAK1, stronger effect = lower value 0.878 | S. cerevisiae deletion strains, locus YMR001C, strain CDC5, stronger effect = lower value 0.973 | S. cerevisiae deletion strains, locus YMR205C, strain PFK2 (second series), stronger effect = lower value 0.917 | S. cerevisiae deletion strains, locus YMR277W, strain FCP1, stronger effect = lower value 0.977 | S. cerevisiae deletion strains, locus YNL006W, strain LST8, stronger effect = lower value 0.971 | S. cerevisiae deletion strains, locus YNL020C, strain ARK1, stronger effect = lower value 0.901 | S. cerevisiae deletion strains, locus YNL161W, strain CBK1, stronger effect = lower value 0.987 | S. cerevisiae deletion strains, locus YNL183C, strain NPR1, stronger effect = lower value 0.939 | S. cerevisiae deletion strains, locus YNL207W, strain RIO2, stronger effect = lower value 0.97 | S. cerevisiae deletion strains, locus YNL222W, strain SSU72, stronger effect = lower value 0.982 | S. cerevisiae deletion strains, locus YNL307C, strain MCK1 (second series), stronger effect = lower value 0.881 | S. cerevisiae deletion strains, locus YOL078W, strain AVO1, stronger effect = lower value 0.972 | S. cerevisiae deletion strains, locus YOL136C, strain PFK27, stronger effect = lower value 0.898 | S. cerevisiae deletion strains, locus YOR061W, strain CKA2, stronger effect = lower value 0.845 | S. cerevisiae deletion strains, locus YOR119C, strain RIO1, stronger effect = lower value 0.934 | S. cerevisiae deletion strains, locus YOR231W, strain MKK1, stronger effect = lower value 0.926 | S. cerevisiae deletion strains, locus YOR329C, strain SCD5, stronger effect = lower value 0.984 | S. cerevisiae deletion strains, locus YPL031C, strain PHO85, stronger effect = lower value 0.87 | S. cerevisiae deletion strains, locus YPL153C, strain RAD53, stronger effect = lower value 0.863 | S. cerevisiae deletion strains, locus YPL204W, strain HRR25, stronger effect = lower value 0.876 | S. cerevisiae deletion strains, locus YPL209C, strain IPL1, stronger effect = lower value 0.981 | S. cerevisiae deletion strains, locus YPL256C, strain CLN2, stronger effect = lower value 1 | S. cerevisiae deletion strains, locus YPR025C, strain CCL1, stronger effect = lower value 0.982 | S. cerevisiae deletion strains, locus YPR106W, strain ISR1, stronger effect = lower value 0.992 | S. cerevisiae deletion strains, locus YPR111W, strain DBF20, stronger effect = lower value 0.996 | S. cerevisiae deletion strains, strain NNK1, stronger effect = lower value 0.988 | S. cerevisiae deletion strains, strain TSCII, stronger effect = lower value 0.971

CCOC(=O)c1cc(-c2ccc(N)cc2)oc1C
active: S. cerevisiae deletion strains, locus YCL061C, strain MRC1, stronger effect = lower value 0.891 | S. cerevisiae deletion strains, locus YEL061C, strain CIN8, stronger effect = lower value 0.59 | [2] 0.351 | S. cerevisiae deletion strains, locus YKL190W, strain CNB1, stronger effect = lower value 0.869 | S. cerevisiae deletion strains, locus YLR039C, strain RIC1, stronger effect = lower value 0.414 | S. cerevisiae deletion strains, locus YLR085C, strain ARP6, stronger effect = lower value 0.458 | S. cerevisiae deletion strains, locus YLR262C, strain YPT6, stronger effect = lower value 0.385 | S. cerevisiae deletion strains, locus YML094W, strain GIM5, stronger effect = lower value 0.806 | S. cerevisiae deletion strains, locus YMR307W, strain GAS1, stronger effect = lower value 0.548 | S. cerevisiae deletion strains, locus YNL153C, strain GIM3, stronger effect = lower value 0.66 | S. cerevisiae deletion strains, locus YNL298W, strain CLA4 (second series), stronger effect = lower value 0.783 | S. cerevisiae deletion strains, locus YNR030W, strain Alg12, stronger effect = lower value 0.885 | S. cerevisiae deletion strains, locus YPL055C, strain LGE1, stronger effect = lower value 0.749 | S. cerevisiae deletion strains, locus YPL241C, strain CIN2, stronger effect = lower value 0.483 | S. cerevisiae deletion strains, locus YPR135W, strain CTF4, stronger effect = lower value 0.611
inactive: S. cerevisiae deletion strains, locus YAL013W, strain DEP1, stronger effect = lower value 0.943 | S. cerevisiae deletion strains, locus YBR229C, strain ROT2, stronger effect = lower value 0.95 | [1] 0.927 | S. cerevisiae deletion strains, locus YDL134C, strain PPH21, stronger effect = lower value 0.939 | S. cerevisiae deletion strains, locus YDR150W, strain NUM1, stronger effect = lower value 0.822 | S. cerevisiae deletion strains, locus YGR078C, strain PAC10, stronger effect = lower value 0.942 | S. cerevisiae deletion strains, locus YGR229C, strain SMI1, stronger effect = lower value 0.964 | S. cerevisiae deletion strains, locus YHR087W, strain rtc3, stronger effect = lower value 0.96 | S. cerevisiae deletion strains, locus YJR043C, strain POL32, stronger effect = lower value 0.952 | S. cerevisiae deletion strains, locus YJR075W, strain HOC1, stronger effect = lower value 0.963 | S. cerevisiae deletion strains, locus YLR058C, strain SHM2 (second series), stronger effect = lower value 0.961 | S. cerevisiae deletion strains, locus YMR219W, strain ESC1, stronger effect = lower value 0.959 | S. cerevisiae deletion strains, locus YMR263W, strain SAP30, stronger effect = lower value 0.889 | S. cerevisiae deletion strains, locus YNL322C, strain KRE1, stronger effect = lower value 0.973 | S. cerevisiae strains, strain wild type, stronger effect = lower value 0.923

Reference: PubChem BioAssay AID1159580 (chemical genetic matrix, 2015)
